Rows were chosen to be rich in hits. Some 4.7% of all compounds tested hit in one or more screens of this group.
TROY NFkB inh: blocks TROY-dependent signaling in reporter cells; AID 1347056; Q293 LMP1-TROYcd NF-kB luciferase reporter, 4 h; inhibition, % at 10 µM; actives 0.98% (n = 360,000);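 active means compounds whose plate-normalised and pattern-corrected inhibition of the luciferase reporter signal at the single screening dose is 50% or more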
LMP1 NFkB inh: inhibitors of Epstein-Barr LMP1-induced NF-kappaB reporter; LMP1-induced NF-kappaB luciferase reporter cells, luminescence; inhibition, % at 12.5 µM; actives 0.69% (n = 350,000); in the data active means inhibition above about 41%; inconclusive means no clear call, values can overlap the other calls
HSP90 inh: blocks HSP90-mediated luciferase refolding in reticulocyte lysate; Rabbit reticulocyte lysate, luciferase refolding luminescence, 3 h; inhibition, % at 5.6 µM; actives 0.91% (n = 290,000); AID 1789;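 active means inhibition above the screen-wide mean plus 3 SD, computed separately per campaign, cut at about 16% in these data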;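 further: inhibitors lower the luminescence because luciferase stays unfolded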
HSF-1 act: increases HSF-1 driven luciferase reporter signal; NIH3T3-HGL HSF-1 luciferase reporter, MG132, 8 h; 100% = twice DMSO control signal; activation, % at 9 µM; actives 1.7% (n = 300,000);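 active means mean replicate activation of at least 50% with a set share of replicates each reaching 50%; inconclusive means only one of those two conditions met; inactive means mean below 50% and too few replicates reaching it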
HSF1 inh: HSF1 inhibition. AID 2098. NIH3T3-HGL HSE-luciferase, MG132-induced, luminescence 8 h; active compounds read low. actives 0.77% (n = 300,000). activity change, negative = inhibition, % at 7.5 µM (by protocol);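 active means more than half of replicate wells show activity change below -50%, luminescence cut by over half; inconclusive means some wells, but at most half, below -50%; inactive means no replicate well below -50%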;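 further: luciferase reports HSF-1 transcriptional activity via heat shock element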
TWEAK Fn14 block: blocks TWEAK-Fn14 interaction in a reporter cell assay | inhibition, % at 10 µM | actives 2% (n = 360,000) | TWEAK-stimulated Fn14 reporter cells, luciferase luminescence, 8 h; in the data active means inhibition above about 50%
Hits are given with their value; 0 = inactive; ? = inconclusive; - = no result given.

SMILES | TROY NFkB inh | LMP1 NFkB inh | HSP90 inh | HSF-1 act | HSF1 inh | TWEAK Fn14 block
Cc1cc(NC(=S)NC(=O)/C=C/c2ccc(S(=O)(=O)N3CCOCC3)cc2)ccc1Br | 0 | 0 | 0 | 100 | 0 | 0
O=C(O)c1ccc(N/N=C/c2cccc3cccnc23)cc1 | 0 | 0 | 0 | 0 | 0 | 61
COc1ccc(C(=O)Nc2c(-c3ccccc3)nc3ccccn23)c(OC)c1 | 0 | 0 | 0 | 0 | 0 | 56
CC1(C)CC(=O)C=C(c2ccc(-c3cnc4ccccc4c3)cc2)C1=O | 92.4 | 0 | - | - | - | 85.3
COC(=O)N1C(=O)[C@](c2ccc(Cl)cc2)(C(C)C)N1C(=O)OC | 0 | 0 | 0 | 0 | 0 | 0
COCCNC(=O)C1CCCN(C(=O)c2ccc(SC(F)(F)F)cc2)CC1 (stereo not given) | 0 | - | - | - | - | 0
Cc1ccc(SCc2nc(-c3ccncc3)no2)cc1 | 0 | 0 | 0 | 0 | 0 | 0
COc1ccc2[nH]c3c(=O)n(CCCN4CCOCC4)cnc3c2c1 | 0 | 0 | 0 | 0 | -63.4 | 0
COc1ccccc1OCCOCCOc1ccc(C)cc1Br | 0 | 0 | 0 | 0 | 0 | 0
O=C(N=Nc1c(O)[nH]c2ccccc12)c1cccc(S(=O)(=O)N2CCCCC2)c1 | 0 | 0 | 0 | 0 | 0 | 0
COc1ccc(C(=O)N2N=C(c3ccc(NS(C)(=O)=O)cc3)CC2c2cccs2)cc1 (stereo not given) | 51 | 0 | 0 | 0 | 0 | 0
CCc1ccc(CNc2ccc3c(c2)ncn3C(C)(C)C)cc1 | 66.0 | 0 | 0 | 0 | 0 | 81.6
COc1ccc(NC(=S)NC(=O)c2cccnc2)cc1 | 0 | 0 | 0 | 0 | 0 | 0
CC(=O)C1=C(C)OC(N)=C(C#N)C1c1cccc2ccccc12 (stereo not given) | 0 | 0 | 0 | 0 | 0 | 0
O=C(Nc1nc2ccccc2s1)NC1CCCCC1 | 0 | 0 | 0 | 0 | 0 | 0
CCOc1ccc(NC(=O)c2ccccc2O)cc1 | 0 | 0 | 0 | 102 | 0 | 0
COC(=O)c1ccc(OC(=O)CCN2C(=O)C3CCCCC3C2=O)cc1 (stereo not given) | 0 | 0 | 0 | 60.9 | 0 | 0
COCCn1c(-c2ccc(SC)cc2)nc2c1c(=O)[nH]c(=O)n2CC(C)C | 0 | 0 | 0 | 0 | 0 | 0
O=C(Nc1nnc([C@H]2C[C@H](O)[C@@H](CO)O2)s1)c1cccc(C(F)(F)F)c1 | 0 | - | - | - | - | 0
Cn1c(Oc2cccnc2CN2CCCC2)nc2cc(-c3cccc(C(F)(F)F)c3)sc2c1=O | 0 | - | - | - | - | 0
Cc1ccc(/C=C/c2ccc3cccc(O)c3n2)s1 | 0 | 0 | 0 | 85 | 0 | 0
Cc1ccc2[nH]c3c(=O)n(CCN4CCOCC4)cnc3c2c1 | 0 | 0 | 0 | 0 | 0 | 0
CC1CCN(C(=O)c2ccc(-c3ccccc3Cl)o2)CC1 | 0 | 0 | - | 56 | 0 | 0
Cc1c(C)c2ccc(OCC(=O)NCCc3c[nH]c4ccccc34)cc2oc1=O | 0 | - | - | - | - | 0
CC(=O)c1cnn(-c2c(Cl)cc(Cl)cc2Cl)c1C | 0 | 0 | 0 | 0 | -59 | 0
SMILES | TROY NFkB inh | LMP1 NFkB inh | HSP90 inh | HSF-1 act | HSF1 inh | TWEAK Fn14 block
COc1cc(CC(NC(C)=O)C(=O)NC2CCN(C(=O)C3CC3)CC2)cc(OC)c1 (stereo not given) | 55.0 | 0 | 0 | 0 | 0 | 0
Cc1cnc2ccc(F)cc2c1 | 0 | - | - | - | - | 0
COc1ccc(S(=O)(=O)N2CCOCC2)cc1NC(=O)c1c(C)noc1C | 0 | 0 | - | - | - | 0
N#C/C(=C/C1=C(N2CCOCC2)C(=C/c2ccc(Cl)cc2Cl)/CC1)C(=O)Nc1ccccc1F | 0 | 0 | - | - | - | 0
Cc1ccc2nc(-c3ccc(SCC(=O)O)nc3)[nH]c2c1 | 0 | 0 | 0 | 0 | 0 | 0
CC1(C)CC(=O)C(C=Nc2cccnc2)=C(O)C1 | 0 | 0 | 0 | 133 | 0 | 0
O=[N+]([O-])c1ccc(NC(=S)NCc2ccc(F)cc2)cc1 | 56 | 0 | 0 | 0 | 0 | 0
O=C(CCCc1ccccc1)NC12CC3CC(CC(C3)C1)C2 | 0 | 0 | 0 | 69 | 0 | 0
Cc1cccc(OCCOCCSc2ncccn2)c1 | 0 | 0 | 0 | 0 | 0 | 0
CC1(C)Nc2ccccc2C(=O)N1c1ccccc1 | 0 | 62 | 0 | 0 | 0 | 0
CNc1n[nH]c(-c2ccccc2)n1 | 0 | 0 | - | - | - | 0
NS(=O)(=O)c1ccc(CCNC(=O)/C=C/c2ccc(S(=O)(=O)N3CCOCC3)cc2)cc1 | 0 | 0 | - | - | - | 84
Cn1nc(C(C)(C)C)cc1C(=O)N1CCCCC1c1cc(C(=O)NCc2ccc(F)cc2)no1 (stereo not given) | 0 | - | - | - | - | 0
CC(=O)C1=CCC(c2ccco2)N(S(=O)(=O)c2ccc(C)cc2)C1 (stereo not given) | 0 | - | - | - | - | 0
CC(=O)Nc1cccc(-c2ccnc3c2CC(C(=O)Nc2cccc(Oc4ccccc4)c2)O3)c1 (stereo not given) | 0 | - | - | - | - | 57
COc1cc(OC)nc(Nc2nc(C(N)Cc3ccc(C(F)(F)F)cc3)cs2)n1 (stereo not given) | 0 | - | - | - | - | 0
COc1ccc(N=C(NN)c2ccc3ccccc3n2)cc1 | 91 | 0 | 0 | 0 | -61 | 101
COc1ccc(C(CNC(=O)Nc2ccccc2)N2CCN(C)CC2)cc1 (stereo not given) | 0 | 52 | 0 | 0 | 0 | 0
Cc1cc(C)cc(NS(=O)(=O)c2ccc(-c3cnc(C4CC4)o3)cc2)c1 | 56.3 | 0 | 0 | 0 | 0 | 0
O=S(=O)(Nc1cccc(-n2cnnn2)c1)c1cc(Cl)ccc1Cl | 0 | 0 | 0 | 0 | -88 | 0
O=C(NCC1CCCO1)c1ccc(-c2ccccc2Cl)o1 (stereo not given) | 0 | 0 | - | 59 | 0 | 0
CC(C)Nc1ncnc2c1ncn2[C@H]1CN(Cc2ccc(F)cc2)C[C@@H](CO)O1 | 0 | - | - | - | - | 0
N#CCSc1nccc(-c2cc(Cl)sc2Cl)n1 | 0 | 0 | 0 | 0 | 0 | 0
CCOc1ccc(NC(=O)Cn2cc(C(=O)CC)c3ccccc32)cc1 | 0 | 71 | 0 | 0 | 0 | 0
CCOC(=O)C1CCN(C(C(=O)Nc2ccc3c(c2)OCCO3)c2ccccc2)CC1 (stereo not given) | 0 | 0 | 0 | 0 | 0 | 0
CCn1c(Cl)c(C=O)s/c1=N\S(=O)(=O)c1ccccc1 | 0 | 0 | 0 | 113.2 | 0 | 98.9
COC(=O)C1CCC(=O)N1C(c1ccc(OC)cc1)c1cc(OC)c(OC)c(OC)c1 (stereo not given) | 0 | 0 | - | - | - | 0
CCC(=O)N1Cc2cc(C(=O)Nc3nccs3)nc(-c3cccc(-c4ccccc4OC)c3)c2[C@H]1CCO | 0 | - | - | - | - | 0
CC(C)(C)c1cnnn1-c1ccc(C=O)cc1 | 0 | 0 | 0 | 0 | 0 | 0
